PubChem BioAssay AID652067 (The Scripps Research Institute Molecular Screening Center, 2013)
Hit rate of the full screen: of about 370,000 compounds, about 5,400 (1.5%) were called active. Many of the other results were omitted from the sample, so actives are more common in it than they were. Values without a mark were called inactive.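 How the source made its calls: active means activation above the mean of all tested compounds plus 3 SD (cut at about 5.5% in these data); inactive means the rest.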

Test system: DAF-12 nuclear receptor (Haemonchus contortus)
Test: H. contortus DAF-12 nuclear receptor activators, primary screen, cell-based, luminescence, HEK293, lit1-tk-luc reporter (AID 652067);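 further: 100% = response to 3 µM Δ7-dafachronic acid high control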
Conditions: HEK293 hcDAF-12 lit1-tk-luc reporter, at 6.8 µM, stronger effect = higher value, 0% DMSO, 100% Δ7-dafachronic acid

Row | SMILES | activation
1 | CCOC(=O)c1cc2c(nc1NC(=S)Nc1ccccc1)CC(C)(CC)OC2 (stereo not given) | -0.86%
2 | O=S1(=O)c2c(cccc2N2CC[C@H](O)C2)O[C@@H]2CCN1C2 | -1.21%
3 | O=C(CN1CCC(NC(=O)NCc2ccccc2)CC1)Nc1ccc2c(c1)OCCO2 | -0.83%
4 | CCC(c1nc2ccccc2[nH]1)n1c(=O)c(-c2cccs2)nc2ccccc21 (stereo not given) | -1.27%
5 | COC(C(=O)Nc1ccc(S(=O)(=O)Nc2ccc(C)c(C)c2)cc1)c1ccccc1 (stereo not given) | 0.37%
6 | COC(=O)CNC(=O)c1ccc2c(c1)S(=O)(=O)c1ccccc1C2=O | -0.44%
7 | C/C(=N/NC(=S)Nc1ccccc1)c1ccc2c(c1)OCO2 | 8.71% (active)
8 | CC(=NNC(N)=O)c1ccc(Cl)c(-n2cccc2)c1 | 0.37%
9 | O=S1(=O)c2ccc(Br)cc2OC[C@@H](Cc2ccccc2)N1Cc1cn(Cc2ccco2)nn1 | -3.82%
10 | Cc1ccc(C)c(NC(=O)COC(=O)Cn2c(C)csc2=O)c1 | -0.15%
11 | CCn1c(SC)nc(O)c(C(c2ccc(OC)c(O)c2)c2c(O)nc(SC)n(CC)c2=O)c1=O | -1.4%
12 | CCOC(=O)C1(Cc2ccccc2)CCN(Cc2cn(C(C)=O)c3ccccc23)CC1 | 4.1%
13 | COc1cc(C(O)c2nc3ccccc3n2C)cc(OC)c1OC (stereo not given) | -1.25%
14 | O=S1(=O)c2ccc(N3CCN(Cc4ccccc4F)CC3)cc2Oc2ccccc2CN1Cc1cn(Cc2ccc(Cl)cc2)nn1 | 0.96%
15 | CCCc1nc2c3ccccc3ccn2c1Cc1ccccc1C(F)(F)F | 5.09%
16 | COC(=O)C1=C(C)N(Cc2ccccc2C(F)(F)F)C(=NCC2CC2)NC1c1cccc(Cl)c1 (stereo not given) | -1.98%
17 | CC(=O)OCC(C)n1c(=O)c2ccccc2n1C(C)=O (stereo not given) | -0.22%
18 | O=C(c1cc(-c2ccc(O)cc2)on1)N1CCOCC1 | 6.07% (active)
19 | CC1=NCCN1S(=O)(=O)c1ccc(Br)c(C)c1 | -1.01%
20 | COC(=O)c1cc2c(N)c(C(=O)c3ccc(Cl)cc3)sc2nc1C(OC)OC | 0.3%
21 | Clc1ccc2nc(CSc3ccccc3)cn2c1 | 6.03% (active)
22 | Cc1ccc(O)c(NC(=O)c2cc(-c3ccco3)on2)c1 | 0.32%
23 | NC(=S)NN=Cc1ccc(OC(=O)COc2cc(Cl)c(Cl)cc2Cl)cn1 | -1.62%

Row | SMILES | activation
24 | CCc1ccc(NC(=O)N2CCc3ccccc3C2)cc1 | 10.8% (active)
25 | Cc1cc(C)c2nc(NC(=O)C3CCCO3)sc2c1 (stereo not given) | 8.44% (active)
26 | CCOC(=O)CNc1nc2ccccc2n2c(C)nnc12 | -0.04%
27 | Cc1c(Br)c([N+](=O)[O-])nn1CC(=O)N1CCN(Cc2ccccc2)CC1 | -0.25%
28 | COc1ccc(C2CC(c3cccs3)=NN2C(=O)CSc2nnc(N)s2)cc1OC (stereo not given) | -1.14%
29 | CC1CC(C)CN(CCCNC(=O)Cn2ncc3c([nH]c4ccccc43)c2=O)C1 (stereo not given) | 6.07% (active)
30 | CCOC(=O)c1cnc(SCC(=O)Nc2ccccc2C(=O)OC)nc1N | -1.24%
31 | COC(=O)C1=C(C)N(Cc2ccc(F)cc2)C(=S)NC1c1cccc(Cl)c1 (stereo not given) | -0.58%
32 | C=CCN1C(=O)[C@@H](CC(=O)NCCCOCCCC)[C@]2(C(=O)OCC)CCCCC/C=C/12 | -0.92%
33 | O=C(CNS(=O)(=O)c1ccccc1F)N1CCN(c2ccccn2)CC1 | -0.84%
34 | O=C(CN1CCCCC1)NC(=O)Nc1ccccc1F | 7.05% (active)
35 | CCc1ccccc1NC(=O)c1ccc2c(c1)CCN2S(C)(=O)=O | -0.87%
36 | Clc1ccccc1-c1cc(COc2ccc3ccccc3c2)no1 | -2.26%
37 | C=CCN1[C@@H](Cc2ccccc2)COc2cccc(N3CCSCC3)c2S1(=O)=O | -1.72%
38 | Cc1ccc(-c2cn3cc([N+](=O)[O-])ccc3n2)cc1 | 7.66% (active)
39 | CC(=O)C1=C(C)N(Cc2ccc(Cl)cc2)C(=S)NC1c1ccc(F)cc1 (stereo not given) | 0.56%
40 | Cc1cccc(-n2c(O)c(C=Nc3ccccc3N)c(=O)[nH]c2=O)c1 | 6.08% (active)
41 | Cn1c(NCc2cccnc2)nc2cc(-c3ccc(F)cc3)sc2c1=O | -0.57%
42 | CCOc1ccc2nc(C(=O)N3CCCC(C)C3)sc2c1 (stereo not given) | 7.97% (active)
43 | S=c1nccc(-c2cc(Cl)sc2Cl)[nH]1 | 0.15%
44 | Brc1ccccc1C1N=C(c2ccccc2)NO1 (stereo not given) | 11% (active)
45 | Cc1c(NC(=S)NCc2ccc(F)cc2)cccc1[N+](=O)[O-] | -2.35%
46 | COC(=O)c1ccc(CN2C(=O)[C@]3(OCCC=C[C@H]3C)c3c(Br)cccc32)cc1 | -3.24%

Row | SMILES | activation
47 | C/C(=N/NC(=O)c1ccc(Br)o1)c1ccc(C)o1 | 8.8% (active)
48 | O=C1CC[C@@H](COc2ccc3[nH]cc(-c4ccccc4)c3c2-c2ccccc2)N1 | -1.8%
49 | COC(=O)C1=C(C(=O)OC)C2C=C(C(C)C)C1C(=O)C2(C)O (stereo not given) | -1.42%
50 | CN1CCCCC(NC(=O)C(C)(C)C)C1=O (stereo not given) | -1.55%
51 | Oc1c(Cl)cc(Cl)cc1/C=N/c1ncn[nH]1 | -0.22%
52 | COc1ccc(C2CC(c3cccs3)=NN2C(=O)COC(=O)c2cc3ccccc3cc2O)cc1OC (stereo not given) | -1%
53 | COC(=O)Nc1nc2ccc(C(=O)C3CC3)cc2[nH]1 | 0.63%
54 | CN(C(N)=NC(=O)/C=C/c1ccccc1)C(C#Cc1ccccc1)Cc1ccccc1 (stereo not given) | -0.54%
55 | CC1CCCCN1CCCNC(=O)Cn1ncc2c([nH]c3ccccc32)c1=O (stereo not given) | 0.15%
56 | CN(C)CCNC(=O)c1ccc(Cl)c2cc3ccccc3nc12 | 13.5% (active)
57 | c1ccc2[nH]c(-c3nc4ccccc4[nH]3)nc2c1 | 11.1% (active)
58 | CC(C)(C)c1ccc(C(=O)Nc2cc(Cl)c(Br)cc2C(=O)O)cc1 | 2.27%
59 | CCCc1cc(C(=O)Nc2ccc(Cl)cn2)cs1 | 7.31% (active)
60 | CN1C(=O)C2CC(O)C(SC3CC4C(=O)N(C)C(=O)C4CC3O)CC2C1=O (stereo not given) | 0.52%
61 | Cc1ccc(NC(=O)c2cc3ccccc3o2)cc1 | 10.5% (active)
62 | S=c1c2[nH]cnc2ncn1CCSc1ncnc2nc[nH]c12 | -0.28%
63 | Cc1ccc2nc(-c3ccc(CN4CCC(n5cc(-c6ccccc6)[nH]c5=O)CC4)cc3)c(-c3ccccc3)nc2c1 | -2.64%
64 | O=C(CSc1nnc(-c2cccc(Cl)c2)n1Cc1ccco1)Nc1ccc(OCc2ccccc2)cc1 | -3.78%
65 | CCCNC(=O)Nc1ccc2c(c1)C(=O)N(C)[C@H]1CC[C@H](CC(=O)NCC3CCCCC3)O[C@@H]1CO2 | 1.19%
66 | Cc1cc(C)c2nc(N3CCC(C(=O)NCCN4CCOCC4)CC3)sc2c1 | 1.35%
67 | CC(C)C(=O)Nc1oc(-c2ccccc2)cc1C#N | -1.35%
68 | O=C(N[C@H](C(=O)N1CCC[C@H]1C(=O)NCCc1ccccc1Cl)c1ccccc1)c1ccccc1 | -0.38%
69 | O=C(c1ccccc1)c1ccc(-c2ccccc2C(=O)NC2CCCCN(Cc3ccc(Cl)cc3)C2=O)cc1 (stereo not given) | -0.91%

Row | SMILES | activation
70 | c1ccc(Cc2c(-c3ccco3)nc3c4ccccc4ccn23)cc1 | 12% (active)
71 | O=C(Cc1ccccc1)Nc1ccc(C(=O)Nc2ccccc2C(=O)O)cc1 | 0.4%
72 | Clc1ccc(C(Cn2ccnc2)OCc2ccsc2Cl)c(Cl)c1 (stereo not given) | -3.27%
73 | NNc1nc2c(Cl)cccc2s1 | 10% (active)
74 | COc1ccc(C(=O)CSc2nnc(-c3cnccn3)n2-c2ccc(C)cc2)cc1 | -3.92%
75 | CC(CCN1CCC(C(O)(c2ccccc2)c2ccccc2)CC1)Oc1ccc(C(F)(F)F)cc1 (stereo not given) | -0.22%
76 | Cc1cnc(C)c(N2CCN(C(=O)C3CCC(=O)N(CCc4cccc(F)c4)C3)CC2)n1 (stereo not given) | -0.94%
77 | COc1ccc(Cn2ccc3ccc(-c4ccc5ccn(Cc6ccccc6C)c5c4)cc32)cc1 | -1.83%
78 | CCCCNC(=O)C[C@H]1C[C@@]2(C(=O)OC)C(=C[C@H](COCc3ccccc3)O[C@@H]2C)N(Cc2ccc(Cl)cc2Cl)C1=O | -3.26%
79 | Cc1c2cnn(CC(=O)NCCCN3CC(C)CC(C)C3)c(=O)c2c(C)n1Cc1ccc(Cl)cc1 (stereo not given) | -1.23%
80 | CCn1cc(CN2CCN(CC(C)(C)C)C(CCO)C2)c2ccccc21 (stereo not given) | 7.54% (active)
81 | Nc1nonc1-n1nnc(C(=O)N/N=C/c2ccc(Cl)cc2)c1-c1ccc2c(c1)OCO2 | 0.66%
82 | CCOC(=O)c1ccccc1NC(=O)c1c(N)n(C)c(=O)[nH]c1=O | -0.79%
83 | O=C(COC(=O)c1ccccn1)NNC(=O)c1ccc([N+](=O)[O-])cc1 | 1.23%
84 | CC(C)CSc1nnc(-c2cccnc2)n1Cc1ccccc1 | -1.13%
85 | O=C(Nc1ccccc1C(F)(F)F)c1cc(-c2ccc(O)cc2)on1 | -0.51%
86 | O=C(N/N=C/c1ccc(OC(=O)c2ccccc2Cl)cc1)c1ccc(O)cc1 | 5.89% (active)
87 | O=C(NC(=S)Nc1cccc2c(O)cccc12)c1cccc(Br)c1 | 1.98%
88 | CCC(CO)Nc1cccc2c1S(=O)(=O)N(Cc1cn(Cc3ccccc3C(F)(F)F)nn1)Cc1ccccc1O2 (stereo not given) | -0.6%
89 | Cc1ccc(S(=O)(=O)NCCC(=O)NCc2ccc(Cl)cc2)cc1C | 2.24%
90 | CN(NC(=O)C1CC(=O)N(c2ccccc2)C1)C1=NS(=O)(=O)c2ccccc21 (stereo not given) | 1.93%
